Screens from PubChem BioAssay.
Akt phos inh = inhibitors of Akt phosphorylation; activity change, % for hits at 50 µM; 360,000 tested, 0.32% active; Neuro2A IGF-stimulated pAkt S473 HTRF, 20 min; hits give low values; in the data active = activity change below about -80%; inconclusive = mostly about -51% to -80%; also: % is scaled to controls: 0 for no effect and ±100 for the full control effect
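Neuro2A cells in DMEM with 0.5% FBS, overnight at 37 deg C, given compound at single 50 µM final, then IGF (6 nM final) for 20 min at 37 deg C. Lysed; phospho-Akt Ser473 by HTRF after 24 h, 665/615 ratio.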
CtBP-E1A blk = inhibitors of CtBP/E1A interaction; AlphaScreen GST-E1A/His-CtBP binding, 1536-well; hits give low values; activity change, % (test concentration not listed); 340,000 tested, 0.49% active; AID 651724; also: % is scaled to controls: 0 for no effect and ±100 for the full control effect
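Steps: dispense buffer (Tris pH 8.0, NaCl 300 mM, TCEP 1 mM, BSA, Tween 20); add 5X protein mix (GST-E1A, His-CtBP, 125 nM each); pin 23 nL compound; 2 h at 37 °C, dark; add 5X beads (50 ug/mL); 1 h; read.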
Six1-Eya2 blk = inhibitors of human Six1/Eya2 interaction. AlphaScreen GST-Six1/His-Eya2 binding, biochemical; hits give low values. activity change, % (test concentration not listed). 360,000 tested, 0.56% active; also: % is scaled to controls: 0 for no effect and ±100 for the full control effect
Target sequence (O00167 whole entry, looked up): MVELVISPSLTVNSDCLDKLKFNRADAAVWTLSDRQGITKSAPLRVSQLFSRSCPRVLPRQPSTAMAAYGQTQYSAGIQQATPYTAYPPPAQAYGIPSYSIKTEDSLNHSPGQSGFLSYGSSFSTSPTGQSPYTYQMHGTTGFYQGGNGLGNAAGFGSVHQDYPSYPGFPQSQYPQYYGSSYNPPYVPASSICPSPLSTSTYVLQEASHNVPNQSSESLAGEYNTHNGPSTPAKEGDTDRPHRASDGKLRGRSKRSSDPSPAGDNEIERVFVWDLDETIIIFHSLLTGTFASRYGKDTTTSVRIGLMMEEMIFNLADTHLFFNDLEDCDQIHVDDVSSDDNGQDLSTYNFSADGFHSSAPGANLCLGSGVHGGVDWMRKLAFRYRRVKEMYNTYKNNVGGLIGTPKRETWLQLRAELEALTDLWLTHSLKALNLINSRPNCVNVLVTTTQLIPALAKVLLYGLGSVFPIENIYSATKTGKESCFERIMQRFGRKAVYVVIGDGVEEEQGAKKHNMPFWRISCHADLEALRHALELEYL
Target sequence (Q15475 whole entry, looked up): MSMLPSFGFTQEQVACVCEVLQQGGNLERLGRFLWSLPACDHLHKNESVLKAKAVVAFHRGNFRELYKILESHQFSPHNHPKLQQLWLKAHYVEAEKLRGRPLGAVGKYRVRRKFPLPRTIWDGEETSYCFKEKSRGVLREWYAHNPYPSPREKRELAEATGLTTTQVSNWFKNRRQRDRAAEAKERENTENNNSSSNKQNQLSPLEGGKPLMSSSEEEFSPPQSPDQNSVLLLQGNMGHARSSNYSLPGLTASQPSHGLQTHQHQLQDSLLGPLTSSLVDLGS
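Six1/Eya2 binding was read as AlphaScreen signal after compounds were pinned into GST-Six1 plus His-tagged Eya2 (5X stock 250/500 nM) in pH 8.0 Tris/NaCl/TCEP buffer, beads added, then incubated 1 h, 37 C, dark.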
Glioma ERSR ind = induces the endoplasmic reticulum stress response in human glioma cells. Potency, µM, without a hit: at the top dose activation, usual class: activators. AID 602332. U87-MG GRP78 promoter luciferase reporter, 16 h. 420,000 tested, 0.02% active; active = well fitted curve in the direction sought with a large enough effect; inconclusive = small, poorly fitted or top-dose-only effect, or another doubt; inactive = no such curve, though single readings can be large; an effect the other way counts as inactive or inconclusive; also: potency is read from the fitted curve at half-maximal effect; series mostly up to about 76 µM; % of control where 0% means no effect; nearly all actives have a fitted effect of over 35% in size
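ERSR induction read as luciferase luminescence (Bright-Glo, 10 min at room temperature) in stably transfected human U87-MG glioma cells exposed to compounds for 16 h, using GRP78 as sensor.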
RGS4 inhibitor = human RGS4 inhibition; AID 504845; P49798; Potency, µM (highest dose often 114 µM), inactives show at the highest dose activity change, negative = inhibition, most hits filed as inhibitors; 390,000 tested, 0.039% active; Transcreener GDP fluorescence polarization, RGS4-accelerated GTP hydrolysis; active = well fitted curve in the direction sought with a large enough effect; inconclusive = small, poorly fitted or top-dose-only effect, or another doubt; inactive = no such curve, though single readings can be large; an effect the other way counts as inactive or inconclusive; also: potency is read from the fitted curve at half-maximal effect; % is scaled to controls: 0 for no effect and ±100 for the full control effect; nearly all actives have a fitted effect of over 75% in size
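MLSMR compounds (23 nl, pin-transferred) preincubated 10 min at room temperature with a 500nM (2x) first reagent, then RGS4 at 900nM (2x) plus Transcreener GDP mix added; fluorescence polarization (620/688 nm) read before and after 90 min at 30 °C.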
Active calls of the source: *; i = inactive; ? = inconclusive; . = not tested or not shown; [ ] = another dose, or the depositor's remark. Compounds with a hit are over-represented: about 0.88% of the library has one in this group of screens. Rule as the data show it, unless noted: active = activity change below about -65%; inconclusive = mostly about -30% to -63%; inactive = weaker than that.

SMILES	Akt phos inh	CtBP-E1A blk	Six1-Eya2 blk	Glioma ERSR ind	RGS4 inhibitor
CCCCOc1ccc(NC(=O)c2cc(F)c(F)cc2Cl)cc1	i	-12	12	3%	-34%
Cc1nnc2ccc(-c3cccc(NC(=O)c4ccc(Br)o4)c3)nn12	i	-65*	?	3%	9%
NC(=O)c1ccc(Cc2ncc(C(F)(F)F)cc2Cl)s1	-106%*	7	-15	-2%	11%
CC(=O)NC(c1ccccc1)c1cc(Cl)c2cccnc2c1O (stereo not given)	i	-91*	-87*	-5%	-4%
O=C(CCC(=O)Nc1ccc(F)cc1)N/N=C/c1ccc(O)cc1O	i	?	?	-1%	16%
CN1CCN(C(c2ccccc2)c2ccc(Cl)cc2)CC1 (stereo not given)	i	-29	-10	-2%	16%
CC1=CCC(C(=O)O)C(C(=O)Nc2nc3ccc(S(C)(=O)=O)cc3s2)C1 (stereo not given)	-120%*	-5	5	-2%	26%
Cc1ccc(C(=O)Oc2ccc(C(=O)COC(=O)C3CC(=O)N(Cc4ccco4)C3)cc2)cc1 (stereo not given)	i	?	-85*	?	-14%[11.4 µM]
CCn1nc(C(=O)Nc2nc(-c3ccccn3)cs2)c2ccccc2c1=O	i	.	?	-2%	-31%
CCOc1cccc(/C=N/NC(=S)Nc2cc(S(=O)(=O)N3CCOCC3)ccc2N2CCOCC2)c1O	i	-97*	-87*	-6%	17%
C(=N\Nc1nncc2ccccc12)/c1ccccn1	i	-95*	-75*	-12%	13%
C[C@@H]1CN(Cc2ccc3c(c2)CN(Cc2cccc4c2OCO4)CCO3)C[C@H](C)O1	.	.	.	-3%	.
Cn1c(=O)c(NCCO)c2c3c(cccc31)C(=O)c1ccccc1-2	i	-69*	?	-6%	-24%
N#C/C(=C(/O)CCl)c1nc2ccccc2[nH]1	i	4	-13	25µM*	-1%
Cc1ccc(-c2nnc(SCC(=O)Nc3sc(C)c(C)c3C#N)n2C)cc1	i	9	7	-1%	21%[11.4 µM]
Cc1cnc(-n2ncc(C(=O)NCCc3ccccn3)c2C)nc1-c1ccc(F)cc1	.	.	.	-2%	.
O=C(COc1c(Br)cc(Br)c2cccnc12)N1CCCCC1	i	-7	-12	8%	-10%
Cc1cc(O)cc2c(=O)c3ccccc3sc12	i	.	-2	1%	?
CCN(CC)CCNc1cccc2sc3ccccc3c(=O)c12	i	-14	-11	-4%	.
N#C/C(N=Nc1ccccc1O)=N\Nc1ccccc1O	i	-82*	-70*	-6%	?
NC(=O)c1ccc(Nc2nc(C(N)c3ccccc3Cl)cs2)cc1 (stereo not given)	.	-21	-7	-4%	.
Cc1csc(NC(=O)CSc2ccc(-c3ccccn3)nn2)n1	i	.	-86*	-2%	18%
Cc1cccc(NC(=O)c2cc3c([nH]c4ccccc43)c(C)n2)c1C	i	1	-3	-9%	-19%
COc1ccc(C)cc1N=Nc1ccc(O)c2ncccc12	i	.	-95*	-4%	-6%
COc1cc(/C=C/c2ccnc3ccccc23)ccc1N(C)C	.	.	.	2%	.
SMILES	Akt phos inh	CtBP-E1A blk	Six1-Eya2 blk	Glioma ERSR ind	RGS4 inhibitor
COc1cccc(/C=N/NC(=O)CNC(=O)c2ccc3c(c2)OCCO3)c1O	i	?	-88*	-2%	-4%
COCc1ccc(C(=O)N2CCOc3ccc(CN4CCN(c5ccc(F)cc5)CC4)cc3C2)o1	.	.	.	-4%	.
COCc1c(C(=O)N2CCN(C(C)C)CC2)cnn1-c1nccc(-c2cc(C)sc2C)n1	.	.	.	-3%	.
CCNc1ccc(/C=C/c2ccnc3ccccc23)cc1	.	.	.	0%	.
Cc1sc(NC(=O)CSc2nnc(-c3ccc(F)cc3)o2)c(C#N)c1C	-108%*	-8	3	-2%	5%
CC(C)C[C@H](NC(=O)[C@H](CC(C)C)NC(=O)[C@@H](Cc1c[nH]c2ccccc12)NC(=O)[C@H](Cc1ccccc1)NC(=O)[C@@H](Cc1c[nH]c2ccccc12)NC(=O)[C@H](CCC(N)=O)NC(=O)[C@H](CCC(N)=O)NC(=O)[C@@H]1CCCN1C(=O)[C@H](CCCCN)NC(=O)[C@@H]1CCCN1C(=O)[C@H](N)CCCN=C(N)N)C(N)=O	.	.	.	-5%	.
COC(=O)/C(=C1/Oc2cc(C)oc(=O)c2S1)C(F)(F)F	i	-83*	?	?	-26%
COc1ccc(-c2ncccc2O)cc1	i	-5	5	2%	-6%
Oc1cccc2ccc(Nc3ccccn3)nc12	i	-100*	-91*	6%	-13%
O=C(/C=C/c1ccco1)Oc1cccc2cccnc12	i	0	-79*	-3%	-6%
COc1ccccc1CNC(=O)CSc1ccc(-c2cccs2)nn1	i	6	-6	-7%	-14%
CCN(CC)c1ccc(Nc2cc3n(c(=O)n2)CCc2cc(OC)c(OC)cc2-3)cc1	i	-84*	?	-3%	-4%[56.9 µM]
COC(=O)C1=C(C)N=C2SC(C#N)=C(N)N2C1c1ccc(OC)cc1 (stereo not given)	i	0	2	4%	15%
CCOc1ccc(NC(=O)C2CC(C)=C(C)CC2C(=O)O)cc1 (stereo not given)	-119%*	7	13	-1%	-8%
Cc1ccc(S(=O)(=O)N2CCOCC2)cc1NC(=O)CNCc1ccccc1Cl	i	1	12	-1%	-44%
N#C/C(=C(\O)Cc1ccccc1)c1nc2ccccc2[nH]1	i	1	-7	-7%	-40%
COc1cnc(-c2ccccn2)nc1Oc1ccccc1	i	-67*	?	5%	?
CCC(=O)C(Cc1ccccc1)(Cc1ccccc1)CC(C)N(C)C (stereo not given)	.	.	.	-3%	.
COc1ccc(NC(=O)c2cc([N+](=O)[O-])ccc2NC(=O)CNCc2ccccn2)c(OC)c1	i	-17	?	-2%	?
COc1ccc(C(CCN2CCN(c3ccccc3)CC2)c2c(O)cc(OC)cc2OC)cc1 (stereo not given)	i	-29	?	6%	-2%
c1ccc(-c2csc(Nc3ccccn3)n2)cc1	i	-14	-3	1%	-12%
N#C/C=C1/NC(=O)c2ccccc2S1	-110%*	-10	-17	-5%	?
COc1cc2c(cc1OC)-c1cc(Nc3ccc(N(C)C)cc3)nc(=O)n1CC2	i	-69*	-69*	5%	-15%
O=[N+]([O-])c1cc(Br)c(O)c(/C=N/Nc2nnnn2-c2cccc3ccccc23)c1	i	-70*	?	-5%	-16%
Cc1c(C(=O)NCc2ccccc2Cl)sc2ncnc(NCC3CCCO3)c12 (stereo not given)	.	.	.	-7%	.
